PubChem BioAssay AID2314 (National Center for Advancing Translational Sciences (NCATS), 2010)
Values joined by “and” are separate entries in the source; they are usually repeats but may differ in a detail not shown here. Equal values may be shown once. The campaign covered roughly 300,000 compounds. About 37,000 (12%) were called active. The list comes from a sample in which actives are over-represented; it also holds similar structures and randomly drawn compounds. Values without a mark were called inactive. No stated cut-off is given here; in the data, active means max response mostly above about 13% (no sharp cut-off); inactive means mostly below about 14%.

assay: Cycloheximide Counterscreen for Small Molecule Inhibitors of Shiga Toxin; settings: cell reporter, cycloheximide protein synthesis inhibition counterscreen; stronger effect = higher value; further: read at 38.3 µM for the half of the compounds with a filed dose; 0% is about no effect

| SMILES | max response |
| --- | --- |
| COc1ccccc1C(=O)Oc1ccc(N2C(=O)CCC2=O)cc1 | -4.08% |
| O=C(CN1CCCCCC1)Nc1ccc(Br)cc1Br | 15.8% |
| CC(C)OCCCNc1ncnc2c1[nH]c1ccc(F)cc12 | 39% (active) |
| CCCN(CC1COc2ccccc2O1)C(=S)Nc1ccc(C)cc1 (centres undefined) | -5.79% |
| O=C(/C=C/c1ccccc1[N+](=O)[O-])NCC1CCCO1 (centres undefined) | 10.2% |
| CCC(Cc1ccccc1)NS(=O)(=O)c1ccc2c(c1)NC(=O)CS2 (centres undefined) | 0.995% |
| Cc1ccccc1NC(=O)C1CCCN(C(=O)NCc2ccccc2)C1 (centres undefined) | -2.13% |
| Cc1ccc(CNC(=O)C2CCN(S(=O)(=O)c3ccc4nc5c(c(C(=O)O)c4c3)CC(C)CC5)CC2)cc1 (centres undefined) | -2.65% |
| CC(C)CC(=O)N1CCN(Cc2cccc(Cl)c2)CC1 | -0.27% |
| O=C(N/N=C\c1ccc(Br)cc1)c1ccc(Cn2cccn2)o1 | 19.8% (active) |
| COc1ccc(-n2nnnc2SCC(=O)Nc2ccccc2)cc1 | -4.18% |
| Nc1nc(SCC(=O)Nc2cc(C(F)(F)F)ccc2Cl)[nH]c(=O)c1NC(=O)c1ccco1 | -2.16% |
| O=c1c2sccc2nc(SCc2cc(=O)n3ccccc3n2)n1-c1ccc(Br)cc1 | -4.5% |
| Cc1ccc(N)cc1-n1c(C)ccc1C | 23.9% (active) |
| CCOC(=O)N1CCN(Cc2nc3cc(NC(=O)CC)ccc3n2CC)CC1 | -2.89% |
| O=C(NNc1ccccc1Cl)C(O)(c1cccc(C(F)(F)F)c1)c1cccc(C(F)(F)F)c1 | -4.75% |
| COC(=O)C1=C(N)Oc2cc(C)[nH]c(=O)c2C1c1ccc(Cl)cc1 (centres undefined) | 0.893% |
| O=C(COc1ccc(Cl)cc1Cl)N/N=C/c1ccccn1 | 13.4% |
| S=C(NCc1ccco1)Nc1ccc2c(c1)OCCO2 | 69.9% (active) |
| CCOc1ccc(NCCC(=O)c2ccc3c(c2)OCO3)cc1 | 14.4% (active) |

| SMILES | max response |
| --- | --- |
| CCOC(=O)CN(C)Cc1c[nH]c2ccccc12 | 0.657% |
| CC(=O)Nc1ccc(Nc2c([N+](=O)[O-])cc(S(C)(=O)=O)cc2[N+](=O)[O-])cc1 | -3.33% |
| COc1cc(C(CCN2CCN(c3ccccc3)CC2)c2c(OC)cc(OC)c3ccc(=O)oc23)cc(OC)c1OC (centres undefined) | -1.52% and 15.6% |
| CCOc1ccc(C(=O)COC(=O)c2ccc(-n3cnnn3)cc2)cc1 | 1.17% |
| CCOC(=O)c1c(NC(=S)NC(=O)/C=C/c2cccs2)sc(C)c1C | -0.873% |
| C/C(=C\C(=O)c1ccc(Br)cc1)N1CCCCC1 | -3.58% |
| CC(Sc1cccc[n+]1[O-])C(=O)Nc1cccc(S(=O)(=O)N2CCOCC2)c1 (centres undefined) | -2.05% |
| CCOc1cc(NC(=O)CCl)c(OCC)cc1NC(C)=O | -3.13% |
| Cc1c(NC(=O)Nc2ccccc2)cccc1[N+](=O)[O-] | -0.54% |
| Cc1ccc(NC(=O)CSc2cccc3cccnc23)c(C)c1 | 21% |
| O=C1c2ccccc2C2=Nc3ccccc3SC(c3ccccc3F)C12 (centres undefined) | 9.05% |
| CCCCOc1ccc(N(CC(=O)NCC2CCCO2)C(=O)CCC(=O)Nc2cc(C)ccn2)cc1 (centres undefined) | -1.91% |
| CC12COC3(C(=O)Nc4ccc(Cl)cn4)CC1CCC32C (centres undefined) | -1.53% |
| CCOc1ccc(OCc2cccc(C(=O)N(CC)CC)c2)cc1 | 47.9% (active) |
| Cc1cccc(N2CCN(C(=O)COCc3cc(-c4ccc5c(c4)OCO5)on3)CC2)c1C | 13.7% |
| Cc1cc(-n2nc(C)cc2C)n2ncc(-c3ccccc3)c2n1 | 42.3% (active) |
| CCOC(=O)C1(CCOC)CCN(Cc2cc3ccccc3s2)CC1 | -0.534% |
| CCc1ccc(NC(=O)CS(=O)CC(=O)N2CCN(c3ccccc3F)CC2)cc1 (centres undefined) | 3.43% |
| N#Cc1cc([N+](=O)[O-])ccc1Oc1cccc(/C=N/NC(=O)c2ccc(Cl)cc2)c1 | -2.97% |
| CC(=O)O[C@H]1c2ccccc2-c2ccccc2[C@@H]1OC(C)=O | 0.95% |

| SMILES | max response |
| --- | --- |
| O=C(Nc1ccc2oc(-c3ccccc3F)nc2c1)c1ccco1 | 47.3% (active) |
| Brc1ccc(-c2nn[nH]n2)cc1 | 9.02% |
| Cc1nnc(N(Cc2ccco2)C(=O)c2ccno2)s1 | -2.88% |
| CCOc1ccccc1N1CN(Cc2ccccc2)CNC1=S | -1.15% |
| c1ccc(COc2ccccc2CNCc2cccnc2)cc1 | 2.03% |
| O=C(c1cc(-c2ccc(O)cc2)on1)N1CCOCC1 | 27.7% (active) |
| Cc1cc(NC(=O)Nc2ccccc2[N+](=O)[O-])no1 | 16.1% (active) |
| O=C(NC1=NCCS1)[C@H](Cc1ccccc1)N1C(=O)c2ccccc2C1=O | -2.74% |
| CC(=O)N1C(=O)C2(Nc3ccccc3N2)c2ccccc21 | -2.2% |
| COc1ccc(-c2ccc(OC(=O)NC3CCS(=O)(=O)C3)cc2)cc1 (centres undefined) | 28.5% (active) |
| Cc1nc(-c2ccc(Cl)cc2)sc1C(=O)NN | 0.842% |
| Cc1cc(C)cc(NC(=O)CN2C(=O)c3ccccc3C2=O)c1 | -2.91% |
| COc1ccccc1-c1nnc(SCC(=O)Nc2cc(C)on2)o1 | 2.69% |
| Cc1ccccc1C(OCCN(C)C)C1CCCCC1 (centres undefined) | -3.58% |
| CCCOc1ccc(CNC(=O)C2CCN(c3nn4c(=O)cc(C)nc4s3)CC2)cc1 | -3.96% |
| CO/N=C/CC(=O)c1ccc(OC)cc1 | 49.2% (active) |
| CCCOc1ccccc1-c1nc(SCCC(=O)O)n[nH]1 | -3.17% |
| Nc1nnnn1/N=C/c1cc([N+](=O)[O-])ccc1O | 1.42% |
| CC(C)NS(=O)(=O)c1ccc(NC(=O)C2CCCCC2)cc1 | -0.865% |
